# Source: PubChem BioAssay (National Center for Advancing Translational Sciences (NCATS))
# p53ts 39C tox – kills p53ts cells at the nonpermissive temperature. AID 902. Potency, µM (top dose mostly 46.1 µM), without a hit: top-dose activity change, negative = cell killing, hits mostly cytotoxic. 130,000 compounds, 1.5% hits. H1299-p53A138V viability at 39C, ATP luminescence, 24 h; also: potency is read from the fitted curve at half-maximal effect; % is scaled to controls: 0 for no effect and ±100 for the full control effect; nearly all actives have a fitted effect of over 55% in size
# HBB splice mod – modulators of hemoglobin beta chain splicing; HBB splicing reporter cell assay, activation; EGFP reporter with mutant IVS2-654 intron; response scale: normalised to 500 nM splice-correcting PNA; Potency, µM (highest dose often 46.1 µM), inactives show at the top dose activation, hits mostly activators; 65,000 compounds, 0.06% hits; AID 925; also: potency is read from the fitted curve at half-maximal effect; 0% is about no effect
#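 HeLa cells stably expressing EGFP interrupted by mutant beta-globin intron 2 (IVS2-654), 500/well in 2% FCS. Treated with compound for 2 days at 37C. Splicing correction scored as total well GFP intensity (488 nm excitation, 500-520 nm emission); 500 nM antisense PNA served as control.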
# p53ts 32C tox – cytotoxicity in p53ts cells at permissive temperature; H1299-p53A138V at 32C, ATP luminescence viability, 24 h; Potency, µM (top dose mostly 46.1 µM), without a hit: at the highest dose activity change, negative = cytotoxicity, actives largely listed as cytotoxic; 130,000 compounds, 0.93% hits;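 also: potency is read from the fitted curve at half-maximal effect; 0% = DMSO and -100% = full killing by reference compound; nearly all actives have a fitted effect of over 55% in size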
#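 ATP-content luminescence (ATPlite) read-out after 24 h compound exposure at 32C in H1299-p53A138V cells (600/well). Tested up to 46 uM. Normalized to DMSO (0%) and 100 uM tamoxifen (100% killing); Hill-fit AC50.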
# GFP derepression – derepresses silenced GFP locus in mouse C127i cells. 68,000 compounds, 0.09% hits. Potency, µM (titrated, usually from 46.1 µM), without a hit: at the top dose GFP derepression (activation). mouse C127i GFP locus derepression, cytometry, 30 h; also: % of control where 0% means no effect
#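 Locus derepression in mouse mammary C127i cells whose integrated CMV-GFP reporter is normally silent; GFP expression after 30 h compound treatment was quantified by counting fluorescent cells.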
# Ub-GFP proteasome – proteasome inhibitors stabilizing ubiquitin-GFP reporter; AID 526; Potency, µM (top dose mostly 45.9 µM), inactives show at the highest dose activation (GFP accumulation), hits mostly activators; 67,000 tested, under 10 active; Ubiquitin-GFP reporter cells, proteasome inhibition, GFP fluorescence; response scale: untreated = 0%, 10 µM MG-132 = 100%; active = well fitted activation curve with a large enough effect, not every such curve was filed as active; inconclusive = small, poorly fitted or top-dose-only effect, or another doubt; inactive = no such curve, though single readings can be large or run the other way; also: potency is read from the fitted curve at half-maximal effect
#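 U2OS Ub(G76V)-GFP reporter; O/N plating, 0.5% FBS; cpd 46 uM–2.9 nM, 4 h, 37 °C; GFP+ cell count, 488/515 nm; norm. to basal vs 10 uM MG-132; CRC fit.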
# Imprint erasure – induces erasure of genomic imprints in mouse ES cells; mouse ES Peg3-LacZ reporter, beta-gal luminescence, 40 h; Potency, µM (series often up to 60.7 µM), without a hit: at the highest dose activity change, positive = activation, most hits filed as activators; 110,000 compounds, 0.02% hits; AID 1948; also: potency is read from the fitted curve at half-maximal effect
#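 Imprint erasure is scored as LacZ activity from the silenced maternal Peg3 allele in feeder-free female ES cells cultured 40 h with LIF. Luminescence is normalized to in-plate negative controls and fitted to the Hill equation.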
# An asterisk follows results filed as active; ? = inconclusive; . = no result shown; ! = not confirmed by another sample; [ ] = remark or other dose. Only some compounds are listed: those with a hit (about 1.6% of all), similar ones and a draw of the others. Unless noted, calls follow the shape of the dose curve; as a rule, active = well fitted curve in the direction sought with a large enough effect; inconclusive = small, poorly fitted or top-dose-only effect, or another doubt; inactive = no such curve, though single readings can be large; an effect the other way counts as inactive or inconclusive.
SMILES,p53ts 39C tox,HBB splice mod,p53ts 32C tox,GFP derepression,Ub-GFP proteasome,Imprint erasure
COc1ccc(-n2ncc3c(NC(C)C)ncnc32)cc1,13µM*,.,13µM*,.,.,.
Cc1cc(F)ccc1NC(=O)CS(=O)(=O)c1cccc2nsnc12,0.04µM*,.,15%,.,.,-8%[10.9 µM]
COc1cc(C(=O)Oc2c(Sc3ccccc3)c(C)nn2-c2ccccc2)cc(OC)c1OC,-1%,.,0%,.,.,-2%[10.9 µM]
COc1ccc(CCNc2oc(COc3cccc(C)c3)nc2C#N)cc1OC,-5%,.,4%,.,.,14%[10.9 µM]
Nc1nc(Nc2cccc(F)c2)nc2ccccc12,13µM*,.,?,-2%,-2%,-86%
COc1cc(C(=O)Nc2cc(-c3nc4cc(C)ccc4o3)ccc2C)cc(OC)c1OC,?,1%,13µM*,11%,-22%,-15%
O=C(CCC1CCCC1)Nc1ccc(OCC(=O)N2CCOCC2)cc1,?,.,7.9µM*,.,.,.
CC(C)(C)OC(=O)N1CC(O)CC1C(=O)OCC(=O)c1ccc(Cl)cc1 (stereo not given),10%,-2%[1.84 µM],0%,-2%,-1%,1%
CCc1ccc(S(=O)(=O)Nc2cccc(-c3ccc(OC)nn3)c2)s1,-9%,.,-12%,.,.,-8%[10.9 µM]
Cc1cc(C)nc(N(C#N)CC(=O)N2CCC(C(N)=O)CC2)n1,8%,-1%,4µM*,0%,-3%,-62%
O=C(Cn1ncc2c3ccccc3n(Cc3ccccc3F)c2c1=O)N1CCCCC1,-28%,.,28%,.,.,20%[10.9 µM]
Nc1ncnc2c1ncn2CCCCC(=O)O,3%[9.22 µM],0%[9.22 µM],-3%[9.22 µM],2%[9.22 µM],1%[9.17 µM],-11%[10.9 µM]
Cc1ccc2nc(-c3cccc(NC(=O)CSc4ccc(Cl)cc4)c3)oc2c1,14%,.,13µM*,.,.,-52%[10.9 µM]
CCCCCCCN(C(=O)CCl)c1ccccc1C,25µM*,.,?,.,.,.
CC(C)c1ccc(Nc2nc(NCc3ccco3)nc(N3CCOCC3)n2)cc1,1%,.,20%,3%,-2%,1%
Cc1cc([N+](=O)[O-])ccc1NC(=O)/C=C/c1cccs1,-20%,.,.,.,.,.
Clc1ccccc1-c1cncnc1NCCN1CCOCC1,-5%,1%,11%,3%[9.22 µM],5%,-34%
CCN1C(=O)[C@H]2[C@H]3[C@H](O)[C@H](O)C/C(=N/OCc4ccccc4)[C@@H]3CC[C@@H]2C1=O,1%[9.22 µM],-1%[9.22 µM],8%[9.22 µM],.,.,.
CCOc1ccc(NC(=O)c2ccccc2CO)cc1,?,0%,?,-1%,3%,-63%
Cc1ccc(NC(=O)c2nnn(-c3cc(C)cc(C)c3)c2N)cc1,-12%,3%,0%,3%,-17%,-22%
O=C(/C=C\Nc1ccccn1)c1ccc(Cl)cc1,13µM*,1%[9.22 µM],7.9µM*,-4%,-8%,-85%
CN(C)CCCN1c2ccccc2CCc2ccc(Cl)cc21,20µM*!,0%[20.6 µM],-12%,0%[20.6 µM],0%,-11%
CCN(CC)c1cccc(OC2=NS(=O)(=O)c3ccccc32)c1,2%,7%,22%,3.2µM*,-16%,-9%
COc1ccc(OCC(=O)Nc2cc(-c3nc4ccccc4s3)ccc2C)cc1,16µM*,.,-25%,.,.,-16%[10.9 µM]
O=S(=O)(Nc1cccc(-c2ccc(N3CCCCCC3)nn2)c1)c1ccc(F)cc1,-35%,.,?,.,.,-9%[10.9 µM]
SMILES,p53ts 39C tox,HBB splice mod,p53ts 32C tox,GFP derepression,Ub-GFP proteasome,Imprint erasure
c1ccc(-c2cccc(N3CC[C@@]4(CCCNC4)C3)c2)cc1,16µM*,-3%,?,0%[9.22 µM],-2%,.
CCN1CCN(c2cc(C)c3cc(NC(=O)/C=C/c4ccc(OCCC(C)C)cc4)ccc3n2)CC1,6.3µM*,.,12%,.,.,-32%[10.9 µM]
COc1ccc(C2=CC(c3ccc(OC)c(OC)c3)n3nnnc3N2)c(OC)c1 (stereo not given),-7%,2%[1.84 µM],-17%,0%,1%,-4%
CCc1ccc(NS(=O)(=O)c2ccc3[nH]c4c(c3c2)CCCCCC4)cc1,20µM*,.,11%,.,.,-14%[10.9 µM]
CC(C)C[C@@H](CC(=O)N[C@@H](CCC(=O)O)CC(=O)O)NC(=O)[C@@H]1CNCC[C@H]1NC(=O)C[C@@H](NC(=O)C[C@H](Cc1ccccc1)NC(=O)[C@@H]1CNCC[C@H]1N)C(C)C,.,1%,.,.,.,.
CN(C)CCCN1c2ccccc2Sc2ccccc21,?,-1%[20.6 µM],9%,-2%[20.6 µM],5%[20.5 µM],-14%
